Compounds with a hit are over-represented: about 21% of the library has one in this group of screens.
Cycloheximide cs – counter-screen hit for Shiga toxin inhibitors, cycloheximide. cell reporter, cycloheximide protein synthesis inhibition counterscreen. max response, %. 300,000 compounds, 12% hits. AID 2314; in the data active = max response mostly above about 13%, no sharp cut-off; inactive = mostly below about 14%; also: read at 38.3 µM for the half of the compounds with a filed dose; 0% is about no effect
NS1 inh – influenza NS1 inhibition; Potency, µM (series often up to 46.1 µM), without a hit: top-dose activity, positive = more growth; 270,000 compounds, 0.4% hits; AID 2326; also: potency is read from the fitted curve at half-maximal effect; actives are rising curves; nearly all actives have a fitted effect of over 50% in size
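OD600 was taken as the measure of yeast growth restored by compound in an NS1-expressing S. cerevisiae strain. Cells had been washed out of glucose medium and diluted 1:100 into galactose -URA medium, pH 6.0.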
Shiga toxin inh – blocks Shiga toxin action in Vero cells; AID 2315; 290,000 compounds, 9.2% hits; inhibition, % at 38.7 µM; Vero cells, Shiga toxin protein synthesis inhibition reporter; in the data active = inhibition mostly above about 28%, no sharp cut-off; inactive = mostly below about 43%; also: 0% is about no effect
Pf growth 96h – P. falciparum growth inhibition at 96 hour, primary screen for plastid delayed-death inhibitors; P. falciparum luciferase reporter growth, 96 h; Potency, µM (doses to about 28.7 µM), for the others: top-dose activity change, negative = inhibition, hits mostly inhibitors; 320,000 compounds, 6.9% hits; AID 504834; active = well fitted inhibition curve with a large enough effect; inconclusive = small, poorly fitted or top-dose-only effect, or another doubt; inactive = no such curve, though single readings can be large or run the other way; also: potency is read from the fitted curve at half-maximal effect; % is scaled to controls: 0 for no effect and ±100 for the full control effect
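P. falciparum expressing integrated firefly luciferase grown in erythrocytes (2% hematocrit, 0.05% parasitemia final) with compounds for 96 hours at 37 C, 5% CO2. Growth inhibition read as loss of luminescence after adding luciferase detection reagent.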
Pf growth 48h – P. falciparum growth inhibition at 48 hours (one generation) | P. falciparum luciferase growth in erythrocytes, 48 h | Potency, µM (series often up to 28.7 µM), for inactives: at the highest dose activity change, negative = inhibition, actives largely listed as inhibitors | 310,000 compounds, 5.9% hits | AID 504832; active = well fitted inhibition curve with a large enough effect; inconclusive = small, poorly fitted or top-dose-only effect, or another doubt; inactive = no such curve, though single readings can be large or run the other way; also: potency is read from the fitted curve at half-maximal effect; % is scaled to controls: 0 for no effect and ±100 for the full control effect
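In quantitative HTS format, infected erythrocytes bearing luciferase-reporter parasites were treated for a single generation at 37 C. Luminescence after adding detection reagent served as the growth measure.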
SARS PLP yeast – SARS-CoV PLP inhibition in yeast | S. cerevisiae expressing SARS-CoV PLpro, growth rescue | Potency, µM (doses to about 32.9 µM), without a hit: top-dose activity, positive = growth rescue, most hits filed as activators | 330,000 compounds, 0.19% hits; also: potency is read from the fitted curve at half-maximal effect; 0% is about no effect; nearly all actives have a fitted effect of over 55% in size
* = called active by the depositor; [ ] = remark or other dose. Unless noted, calls follow the shape of the full dose curve.

`CC(OC(=O)Cn1[nH]c(=O)c2ccccc2c1=O)C(=O)NC1(C#N)CCCCC1` (stereo not drawn) gave Pf growth 96h inconclusive, Pf growth 48h 10µM* and SARS PLP yeast 4%.
`CCN(CC(=O)Nc1c(F)cccc1F)C(=O)CSc1nnc(-c2ccco2)n1CC` gave Cycloheximide cs -1, NS1 inh 3%, Shiga toxin inh -10, Pf growth 96h 17%, Pf growth 48h -4% and SARS PLP yeast -9%.
Screening Cc1cc(C)n(-c2nc3ccccc3[nH]c2=O)n1 returned Cycloheximide cs 7, NS1 inh 7%, Shiga toxin inh 13, Pf growth 96h -7%, Pf growth 48h -4% and SARS PLP yeast -15%.
COC(=O)c1cc2c(ccn2-c2ccc(F)cc2)n1Cc1cccc(OC)c1 was read as Cycloheximide cs -3, NS1 inh 12%, Shiga toxin inh -13, Pf growth 96h inconclusive, Pf growth 48h inconclusive and SARS PLP yeast 6%.
COc1ccc(OP(=O)(Nc2ccccc2)Nc2ccccc2)cc1 was read as Cycloheximide cs -3, NS1 inh -36%, Shiga toxin inh 35, Pf growth 48h -7% and SARS PLP yeast -2%.
COc1ccc(NC(=O)CCC(=O)c2cccs2)cc1S(=O)(=O)Nc1ccccc1Cl was read as Cycloheximide cs 12, NS1 inh inconclusive, Shiga toxin inh 47*, Pf growth 96h -17%, Pf growth 48h 16% and SARS PLP yeast 20%.
Screening Cc1nn(C)c(C(=O)Nc2ccn(Cc3c(F)c(F)cc(F)c3F)n2)c1[N+](=O)[O-] returned Cycloheximide cs -8, NS1 inh -7%, Shiga toxin inh 25, Pf growth 48h -4% and SARS PLP yeast 7%.
For O=C(COC(=O)c1n[nH]c2ccccc12)Nc1ccccc1 the results were Cycloheximide cs 39*, NS1 inh 2%, Shiga toxin inh 57*, Pf growth 96h 297%, Pf growth 48h 134% and SARS PLP yeast -3%.
Screening CCOc1ccc(CCNC(=O)c2sc3nc4n(c(=O)c3c2C)CCC4)cc1 returned Cycloheximide cs 7, NS1 inh 5%, Shiga toxin inh -11, Pf growth 96h inconclusive, Pf growth 48h -9% and SARS PLP yeast -5%.
`CCc1cccc(C)c1NC(=O)CSc1nc2ccncc2[nH]1` gave Cycloheximide cs 5, NS1 inh 7%, Shiga toxin inh 9, Pf growth 96h 29%, Pf growth 48h 25% and SARS PLP yeast 5%.
For O=C(COc1ccc2ccccc2c1)NCCc1ccc2c(c1)OCCO2 the results were Cycloheximide cs -3, NS1 inh -11%, Shiga toxin inh 10, Pf growth 96h -24%, Pf growth 48h -5% and SARS PLP yeast -14%.
`CC(=C\c1ccccc1)/C=C1/SC(=S)N(C(C(=O)O)C(C)C)C1=O` (stereo not drawn) gave Cycloheximide cs -2, Shiga toxin inh -2, Pf growth 96h 40%, Pf growth 48h 18% and SARS PLP yeast -2%.
Screening C#CCn1c(S(=O)(=O)Cc2ccc(F)cc2)nc(-c2ccccc2)c1-c1ccccc1 returned Cycloheximide cs 1, NS1 inh 26%, Shiga toxin inh -6, Pf growth 96h 8.3µM*, Pf growth 48h inconclusive and SARS PLP yeast -10%.
Screening COC(=O)c1ccc(N2C(=O)Nc3ccccc3N2O)cc1 returned Cycloheximide cs 1, NS1 inh 2%, Shiga toxin inh 33, Pf growth 96h 10%, Pf growth 48h 7% and SARS PLP yeast 0%.
For O=C(/C=C/c1ccco1)Nc1sc2c(c1C(=O)O)CCC2 the results were Cycloheximide cs 43*, NS1 inh -174%, Shiga toxin inh 52*, Pf growth 96h 65%, Pf growth 48h 38% and SARS PLP yeast -21%.
Screening O=C(c1cc2cc(F)ccc2[nH]1)N(Cc1cccnc1)CC1CCCN(C2CCCCC2)C1 (stereo not drawn) returned Cycloheximide cs 1, NS1 inh -4%, Shiga toxin inh -4, Pf growth 96h inconclusive, Pf growth 48h 2.6µM* and SARS PLP yeast -8%.
`CC1(C)CC(c2nc(-c3ccc([N+](=O)[O-])cc3)cs2)CCO1` (stereo not drawn) gave Cycloheximide cs 17*, Shiga toxin inh 43, Pf growth 96h 10%, Pf growth 48h 21% and SARS PLP yeast -3%.
For CC(C)C(=O)Nc1nnn(C)n1 the results were Cycloheximide cs -2, NS1 inh 2%, Shiga toxin inh 16, Pf growth 96h -23%, Pf growth 48h -23% and SARS PLP yeast -7%.
For CCc1c(C)sc(NC(=O)OC)c1C(N)=O the results were Cycloheximide cs 12, NS1 inh -43%, Shiga toxin inh -6, Pf growth 96h 4.1µM*, Pf growth 48h 40% and SARS PLP yeast -2%.
For O=C(Nc1cccc(-c2nc3ccccc3[nH]2)c1)c1ccco1 the results were Cycloheximide cs 17, NS1 inh -110%, Shiga toxin inh 42*, Pf growth 96h 15µM*, Pf growth 48h inconclusive and SARS PLP yeast -5%.
FC(F)OC(Cl)C(F)(F)F (stereo not drawn) was read as Pf growth 96h -5% and Pf growth 48h 3%.
CC(NC(=O)COC(=O)CCc1ccc(S(=O)(=O)N2CCOCC2)cc1)C1CC2CCC1C2 (stereo not drawn) was read as Cycloheximide cs 36*, NS1 inh -18%, Shiga toxin inh -15, Pf growth 96h 18%, Pf growth 48h 1% and SARS PLP yeast -9%.
For COc1ccc(Nc2oc(-c3ccc(OC)cc3)nc2C#N)cc1 the results were Cycloheximide cs 50*, NS1 inh 3%, Shiga toxin inh 105*, Pf growth 96h inconclusive, Pf growth 48h -5% and SARS PLP yeast -1%.
`O=C(COC(=O)Cc1ccccc1F)Nc1ccc2c(c1)OCCO2` gave Cycloheximide cs 33*, NS1 inh 14%, Shiga toxin inh 59*, Pf growth 96h 0%, Pf growth 48h 12% and SARS PLP yeast -33%.
For Cc1ccc(C)c(NC(=O)c2cc(-c3ccccc3)nn2-c2ccccc2)c1 the results were Cycloheximide cs 6, NS1 inh -8%, Shiga toxin inh -3, Pf growth 96h inconclusive, Pf growth 48h inconclusive and SARS PLP yeast -31%.
Screening O=C(O)Cc1sc(Nc2cccc3ccccc23)nc1-c1ccc(F)cc1 returned Cycloheximide cs 7, NS1 inh 2%, Shiga toxin inh 6, Pf growth 96h 12%, Pf growth 48h -5% and SARS PLP yeast -1%.
